# Laboratory results reported in PubChem BioAssay (EPA / NIEHS).
# Records with an inconclusive call do not appear. Calls of active or inactive are those of the source. The calls were made as follows, unless noted: active = hit-call score of the fitted dose curve at least 0.9, where 1 is the maximum; inconclusive = response in the unintended direction; inactive = score below 0.9.
# Test system: not listed separately
# Experiment: CCTE_Padilla_ZF_144hpf_TERATOSCORE: (Legacy) CCTE's 144 Hour Post-fertilization zebrafish Assay Teratoscore, Padilla Lab (AID 2283679; active = hit-call score of the fitted dose curve at least 0.9, where 1 is the maximum; inactive = score below 0.9;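 as to AC50: zebrafish embryos with chorions exposed by immersion from 6-8 hpf to 5 dpf with daily renewal; teratogenicity score from eye scoring of death hatching and malformations at 144 hpf; higher score means more developmental defects relative to DMSO baseline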)
# In short: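 Larvae scored by eye at 144 hpf for death, hatching and malformations after a day in clean Hanks'. Before that, daily-renewed exposure at 80 uM (0.4% DMSO, 26C) from roughly 6-8 hpf through 5 dpf, 4 embryos per chemical.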
# Chain of Cytochrome P450 3A4 (Homo sapiens) (P08684 whole entry, looked up): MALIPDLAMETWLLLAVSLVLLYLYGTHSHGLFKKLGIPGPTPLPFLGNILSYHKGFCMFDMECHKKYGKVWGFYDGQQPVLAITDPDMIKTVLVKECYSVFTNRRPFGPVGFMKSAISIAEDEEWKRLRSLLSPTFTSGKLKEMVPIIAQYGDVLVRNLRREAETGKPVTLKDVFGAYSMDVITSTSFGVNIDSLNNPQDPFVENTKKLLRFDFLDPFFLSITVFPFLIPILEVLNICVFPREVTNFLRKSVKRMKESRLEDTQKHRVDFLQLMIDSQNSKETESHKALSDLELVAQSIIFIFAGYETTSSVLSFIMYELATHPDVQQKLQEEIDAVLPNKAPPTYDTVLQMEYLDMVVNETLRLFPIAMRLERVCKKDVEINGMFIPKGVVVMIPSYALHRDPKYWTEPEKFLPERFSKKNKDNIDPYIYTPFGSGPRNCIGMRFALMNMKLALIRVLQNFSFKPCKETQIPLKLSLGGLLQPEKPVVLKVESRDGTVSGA
SMILES,AC50,outcome
CC(C)CCCCCCc1ccc(O)cc1,8.06 µM (active),–
C=CCOC(Cn1ccnc1)c1ccc(Cl)cc1Cl (stereo not drawn),2.91 µM (active),–
CC(C)(C)[C@@H](O)[C@@H](Cc1ccc(Cl)cc1)n1cncn1,46.7 µM (active),–
CCSC(=O)N(CC(C)C)CC(C)C,–,inactive
CCC(C)OC(=O)N1CCCCC1CCO (stereo not drawn),–,inactive
Oc1ccc(C(c2ccc(O)cc2)C(Cl)(Cl)Cl)cc1,17.1 µM (active),–
COc1c(Cl)ccc(Cl)c1C(=O)O,–,inactive
O=C(Nc1ccc([N+](=O)[O-])cc1Cl)c1cc(Cl)ccc1O,1.65 µM (active),–
CCNc1nc(N)nc(Cl)n1,–,inactive
N#CSCSc1nc2ccccc2s1,0.651 µM (active),–
CSC(=O)c1cccc2nnsc12,12.7 µM (active),–
c1ccc2[nH]c(-c3cscn3)nc2c1,52.8 µM (active),–

# Read-out: Cytochrome P450 3A4 (Homo sapiens) (UniProt P08684)
# Experiment: CLD_CYP3A4_6hr: CellzDirect (CLD) Gene Expression Assay for xenobiotic metabolism (CYP3A4) at 6 hours (AID 2283680)
# In short: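 Primary human hepatocytes (two donor preparations) dosed; CYP3A4 mRNA harvested at 6 h and quantified by qNPA chemiluminescence. Gain of signal fitted against 0.2% DMSO vehicle; cytotoxicity flagged by phase-contrast morphology.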
SMILES,outcome,AC50
CCCN(CCC)c1c([N+](=O)[O-])cc(C(F)(F)F)c(N)c1[N+](=O)[O-],inactive,–
O=C(O)C1(C(=O)Nc2ccc(Cl)cc2Cl)CC1,inactive,–
c1ccc(Nc2ccccc2)cc1,inactive,–
S=C(S)NCCNC(=S)S.[Mn+2].[S-]C([S-])=NCCN=C([S-])[S-].[Zn+2],–,3.97 µM (active)
CCN(Cc1c(F)cccc1Cl)c1c([N+](=O)[O-])cc(C(F)(F)F)cc1[N+](=O)[O-],–,1.9 µM (active)
COCCO,inactive,–
CC(C)(c1ccc(O)cc1)c1ccc(O)cc1,inactive,–
CCCN(CCC)C(=O)SCC,inactive,–
CCCCOC(=O)C(C)Oc1ccc(Oc2ccc(C(F)(F)F)cn2)cc1 (stereo not drawn),inactive,–
CN(C)C(=O)Nc1ccc(Cl)c(Cl)c1,inactive,–
CCCCCOC(=O)COc1cc(N2C(=O)C3=C(CCCC3)C2=O)c(F)cc1Cl,–,3.78 µM (active)
CC(C)(C)[C@@H](O)[C@@H](Cc1ccc(Cl)cc1)n1cncn1,inactive,–
Oc1ccc(C(c2ccc(O)cc2)C(Cl)(Cl)Cl)cc1,inactive,–
COc1c(Cl)ccc(Cl)c1C(=O)O,inactive,–
CCNc1nc(N)nc(Cl)n1,inactive,–
CSC(=O)c1cccc2nnsc12,inactive,–
